Test results published in PubChem BioAssay (NCATS).
Values joined by “and” are separate entries in the source; they are usually repeats but may differ in a detail not shown here. Equal values may be shown once. Records with an inconclusive call do not appear. Some compounds were tested as several samples or in several runs, with calls that do not always agree. Active and inactive are the calls of the source. Calls come from the whole dose curve; as a rule, active = well fitted inhibition curve with a large enough effect; inconclusive = small, poorly fitted or top-dose-only effect; inactive = flat fitted curve, though single readings scatter.

The compounds below were run against Phospholipid hydroperoxide glutathione peroxidase GPX4 (Homo sapiens) (UniProt P36969) (assay: Primary qHTS Assay for Inhibitors of Recombinant Selenoprotein Glutathione Peroxidase 4 (GPX4) (AID 1845192; note: nearly all actives have a fitted effect of over 65% in size)). Settings: recombinant GPX4, GR-coupled NADPH fluorescence, 15 min; series mostly up to 50 µM; activity change, negative = inhibition: at the top concentration.
Sequence of Phospholipid hydroperoxide glutathione peroxidase GPX4 (Homo sapiens) (P36969 whole entry, looked up): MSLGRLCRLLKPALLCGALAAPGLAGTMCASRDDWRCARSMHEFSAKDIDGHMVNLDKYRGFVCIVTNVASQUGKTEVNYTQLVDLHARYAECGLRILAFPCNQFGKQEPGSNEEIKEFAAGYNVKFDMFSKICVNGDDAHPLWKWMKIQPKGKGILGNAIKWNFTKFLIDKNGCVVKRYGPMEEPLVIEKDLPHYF
From the text: Assay Provider: Elias S.J. Arner MD PhD.
Department of Medical Biochemistry and Biophysics
Karolinska Institutet, Solna, Stockholm, Sweden
Selenoprotein glutathione peroxidases (GPX), like the ubiquitously expressed GPX1 and the ferroptosis modulator GPX4, enact their antioxidant activities by reducing hydroperoxides using glutathione. […] GPX1 and GPX4 inhibitors have thus shown promise as anti-cancer agents. Existing inhibitors are often promiscuous, or modulate GPX activity only indirectly, so novel direct inhibitors identified through screening against GPX1 and GPX4 could be valuable. Here, we developed optimized glutathione reductase (GR)-coupled GPX assays for the biochemical high-throughput screen (HTS) of almost 12,000 compounds with known mechanisms of action. Initial hits were triaged using a GR counter-screen, assessed for isoform specificity using a separate GPX2 assay, and were assessed for general selenocysteine-targeting activity using a thioredoxin reductase (TXNRD1) assay. With this suite of assays, we identified novel GPX1/GPX2- and GPX4-specific inhibitors and can here present a validated pipeline for future discovery research for selenoprotein-targeting agents.
SEQUENCE No. (e.g., 1, 2, 3, etc.); […] (e.g., Cells, Incubation, Reagent, etc.); VALUE; DESCRIPTION.
1; Reagent 1; 3 uL; 333.33 nM GPx4 enzyme or no enzyme control in 1536-well, black, solid Greiner assay plate.
2; Compound; 25 nL; Kalypsis pin tool (Wako USA) equipped with a 1536-well pin head.
3; Incubation; 30 min; room temperature.
4; Reagent 2; 1 uL; 500 nM GR, 5 mM GSH, 2.5 mM NADPH solution
5; Reagent 3; 1 uL; 2.5 mM CHP in 50% EtOH.
6; Detection; Fluorescence; ViewLux microplate reader, excitation 340 nm and emission 450 nm.
7; Incubation; 15 min; room temperature.
8; Detection; Fluorescence; ViewLux microplate reader, excitation 340 nm and emission 450 nm.
NOTES (numbers refer to Sequence numbers above)
1. 3 µL of 333.33 nM GPX4 and 0.016% BSA in assay buffer (50 mM Tris-HCl, 2 mM EDTA (pH 7.5), 150 mM NaCl) was added to columns 3-48 of 1536-well plates using a BioRAPTR Flying Reagent Dispenser (Let's Go Robotics (LGR), Carlsbad, CA). A no-enzyme control (0.01% BSA in TES assay buffer) was added to columns 1-2.
2. 25 nL, library and DMSO controls were added to each well with a pin tool (Kalypsys).
3. The assay plates were incubated for 30 minutes at room temperature.
4. 1 µL of master mix (500 nM glutathione reductase (GR), 5 mM reduced glutathione (GSH), 2.5 mM NADPH in assay buffer) was added.
5. 1 µL of cumene hydroperoxide (CHP) ([2.5 mM] in 50% EtOH) was then added within 5 minutes to initiate the reaction. Final concentrations were: 200 nM GPX4, 1 mM GSH, 0.5 mM CHP, 0.5 mM NADPH, 100 nM GR, 0.01% BSA.
6. Initial fluorescence readout (t=0) at 340/450 nm was measured using a ViewLux multimodal detector (PerkinElmer, Waltham, MA).
8. Endpoint fluorescence readout (t=15) at 340/450 nm was measured 15 min after room temperature incubation.
% is set by controls: 0 for no effect and ±100 for the full control effect; potency is the fitted concentration of half-maximal effect.

Row | Structure (SMILES) | Potency | activity change, negative = inhibition | outcome
1 | Cn1cnc(-c2cc3nccc(Oc4ccc(NC(=S)NC(=O)Cc5ccccc5)cc4F)c3s2)c1 | inactive and 7.18 µM (active) | – | –
2 | CC[C@]1(O)C[C@H]2CN(CCC3=c4ccccc4=N[C]3[C@@](C(=O)OC)(c3cc4c(cc3OC)N(C)[C@H]3[C@@](O)(C(N)=O)[C@H](O)[C@]5(CC)C=CCN6CC[C@]43[C@@H]65)C2)C1 | – | -10.5% (inactive) | –
3 | O=C(O)c1nc(=O)[nH]c(=O)[nH]1 | – | 4.26% [at 0.409 µM] (inactive) | –
4 | CN1CCN(c2ncc(-c3cc(Cl)cc(Cl)c3Cl)c(N)n2)CC1 | – | 1.21% (inactive) | –
5 | Nc1[nH]nc2nnc(-c3c(-c4ccccc4)nn4ccccc34)cc12 | – | -8.31% (inactive) | –
6 | CC[C@@H]([C@H](C)O)n1ncn(-c2ccc(N3CCN(c4ccc(OCC5CO[C@@](Cn6cncn6)(c6ccc(F)cc6F)C5)cc4)CC3)cc2)c1=O (stereo not given in full) | – | -7.35% (inactive) | –
7 | O=C1CCCC(=O)C1C(=O)c1ccc(C(F)(F)F)cc1[N+](=O)[O-] | – | -22.7% (inactive) | –
8 | Cc1csc(-c2nnc(Nc3ccc(Oc4ncccc4-c4ccnc(N)n4)cc3)c3ccccc23)c1 | – | -10.1% (inactive) | –
9 | Cc1ccc2c(c1)c1c(n2CCc2ccc(C)nc2)CCN(C)C1 | – | -9.91% (inactive) | –
10 | COc1ccc(Cn2ccc3ccc(C(=O)NO)cc32)cc1 | inactive | – | –
11 | CNC(=O)c1cc(COc2nnc(Nc3ccc(Cl)cc3)c3ccoc23)ccn1 | – | – | inactive
12 | CCCCC(C)(C)[C@H](O)C=C[C@H]1[C@H](O)CC(=O)[C@H]1CC=CCCCC(=O)O | – | -9.27% (inactive) | –
13 | Cc1ccc(C(=O)N(CCCN)[C@@H](c2oc3cc(Cl)ccc3c(=O)c2Cc2ccccc2)C(C)C)cc1 | – | -16% (inactive) | –
14 | CCN1CCN(c2ccc(Nc3cc(N(C)C(=O)Nc4c(Cl)c(OC)cc(OC)c4Cl)ncn3)cc2)CC1 | inactive | – | –
15 | CCNC(=O)c1noc(-c2cc(C(C)C)c(O)cc2O)c1-c1ccc(CN2CCOCC2)cc1 | inactive | – | –
16 | CC(C)CNc1ccnc(NCc2csc(-c3ccccc3)n2)n1 | – | -7.17% (inactive) | –
17 | COc1nccc(-c2c(-c3ccc(F)cc3)ncn2C2CCC(O)CC2)n1 (stereo not given) | inactive | – | –
18 | CC(C)C[C@H](NC(=O)c1cc2ccccc2s1)C(=O)N1CCN(C(=O)[C@H](CO)NS(=O)(=O)c2ccc(Cl)cc2Cl)CC1 | – | -21.6% (inactive) | –
19 | O=c1[nH]nc(OCCCc2ccc(Cl)cc2)c(NCc2cccnc2)c1Br | – | 4.69% (inactive) | –
20 | COc1cc([C@@H]2c3cc4c(cc3[C@@H](O[C@@H]3O[C@@H]5CO[C@@H](C)O[C@@H]5[C@H](O)[C@@H]3O)[C@H]3COC(=O)[C@H]23)OCO4)cc(OC)c1O | – | -7.94% (inactive) | –

Row | Structure (SMILES) | Potency | activity change, negative = inhibition | outcome
21 | CN(C)CCCNC(=O)c1ccc(-c2cc(O)c3ncccc3c2)cc1 | inactive | – | –
22 | NC1(C(=O)N[C@@H](CCO)c2ccc(Cl)cc2)CCN(c2ncnc3[nH]ccc23)CC1 | – | 2.64% (inactive) | –
23 | C#CCN(C)CC1=Cc2ccccc2Oc2ccccc21 | – | -2.15% (inactive) | –
24 | Cc1cc2c(cc1C1(c3ccc(C(=O)O)cn3)CC1)C(C)(C)CCC2(C)C | – | -0.816% (inactive) | –
25 | COc1c(C)cnc(Cn2cnc3c(Cl)nc(N)nc32)c1C | – | – | inactive
26 | CC1=C(C(=O)Nc2cc3cn[nH]c3cc2F)C(c2ccc(C(F)(F)F)cc2)CC(=O)N1 (stereo not given) | inactive | – | –
27 | COc1ccc(CCC(=O)Nc2nc3ccc(Cl)cc3s2)cc1OC | – | 6.66% (inactive) | –
28 | CNC1CCC(N(Cc2cccc(-c3ccncc3)c2)C(=O)c2sc3ccccc3c2Cl)CC1 (stereo not given) | inactive | – | –
29 | COc1cccc(OC)c1-c1cc(C(=O)NC2(C(=O)O)C3CC4CC(C3)CC2C4)nn1-c1ccnc2cc(Cl)ccc12 (stereo not given) | – | -15.4% (inactive) | –
30 | CC1=C(CC(=O)O)c2cc(F)ccc2C1=Cc1ccc(S(C)=O)cc1 (stereo not given) | – | -6.72% (inactive) | –
31 | O[C@@H](COc1cccc2ncccc12)CN1CCN(C2c3ccccc3[C@@H]3[C@H](c4ccccc42)C3(F)F)CC1 (stereo not given in full) | – | -26.9% (inactive) | –
32 | Cc1cccc(-c2[nH]c(C(C)(C)C)nc2-c2ccc3c(c2)OCO3)n1 | – | 3.78% (inactive) | –
33 | COc1cc2nccc(Oc3ccc(NC(=O)Nc4ccc(F)cc4F)c(F)c3)c2cc1OC | – | 3.89% (inactive) | –
34 | CN1CCC(COc2cnc(-c3cccc(Cn4nc(-c5cccc(C#N)c5)ccc4=O)c3)nc2)CC1 | inactive | – | –
35 | Cc1cnc(-c2cc(N3CCN(C(=O)CCS(C)(=O)=O)CC3)ncc2Cl)c(C)c1 | inactive | – | –
36 | CN(C)c1ccccc1CN1CCCN(Cc2ccccc2N(C)C)C1c1ccncc1 | – | – | inactive
37 | COc1cc2ncnc(Nc3cc(Br)c(O)c(Br)c3)c2cc1OC | inactive | – | –
38 | CN[C@@H](C)[C@H]1[C@H](O)C[C@@]2(C)[C@@H]3CC[C@H]4C(C)(C)[C@@H](NC)CC[C@@]45C[C@@]35CC[C@]12C | – | -4.33% [at 9.73 µM] (inactive) | –
39 | O=C1C(c2c(O)[nH]c3ccccc23)=Nc2ccccc21 | inactive | – | –
40 | c1ccc(-c2oc3ncnc(NC[C@@H]4CCCO4)c3c2-c2ccccc2)cc1 | – | 2.3% (inactive) | –
